A short description of assay [1]: Cell Viability - HepG2 (AID 433; calls by dose curve;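 also: potency is read from the fitted curve at half-maximal effect; cells exposed to compound for 40 hours; potency for ATP loss meaning cytotoxicity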). Conditions: qHTS. In a few lines:
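In this qHTS format, a 40 h, 37 °C compound incubation of HepG2 cells in complete medium precedes a 20 min CellTiter-Glo step at room temperature. Tamoxifen and doxorubicin serve as positive controls; Hill-equation fits yield AC50.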

Assay [2] is described as follows: Cell Viability - Mesenchymal (AID 546).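 Also: cells exposed to compound for 40 hours before reading.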 Conditions: mesenchymal cells viability, qHTS; activity change, negative = cytotoxicity: at 91.7 µM (top of the series). In short, it runs like this: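 AC50 values reflect the drop in intracellular ATP in a human kidney mesenchymal line derived from normal glomeruli. Treatment lasts 40 hr at 37 °C in complete medium, and the signal comes from CellTiter-Glo luminescence.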

Assay [3] in a line: Cellular Toxicity (caspase-3) Jurkat (AID 655).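 Also: cells exposed to compound for 16 h at 37 °C before reading.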 Conditions: Jurkat caspase-3 activation, luminescence; caspase-3 activation: at 92.2 µM (top of the series), DMSO = 0%, tamoxifen = 100%. In a few lines:
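qHTS in human Jurkat T-cell leukemia line: 16 hr compound treatment at 37 °C, caspase-3/7 activity measured by Caspase-Glo luminescence. AC50 derived from Hill equation.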

Assay [4] is described as follows: Cell Viability - LYMP1-002 - Assay at 16 hr (AID 948).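 Also: 0% = DMSO alone and full effect = 92 µM tetraoctylammonium bromide.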 Conditions: LYMP1-002 lymphoblastoid cell viability; series mostly up to 92.2 µM. In short, it runs like this:
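In this qHTS, lymphoblastoid LYMP1-002 cells (human) receive compounds for 16 hr at 37 C. Viability is taken from CellTiter-Glo ATP luminescence, and AC50 derives from standard Hill fits.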

Assay [5] is described as follows: Cell Viability - LYMP2-011 (AID 969).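 Also: 0% = DMSO only and full inhibition = 92 µM tetraoctylammonium bromide; nearly all actives have a fitted effect of over 60% in size.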 Conditions: LYMP2-011 lymphoblastoid cells viability; series mostly up to 92.2 µM. In a few lines: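 2500 cells/well in complete medium, compound-treated 24 h at 37 C. Viability read as intracellular ATP by CellTiter-Glo luminescence after 30 min at room temperature. AC50 from Hill fits of qHTS concentration-response data.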

Assay [6] is described as follows: Cell Viability - LYMP2-013 (AID 970).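 Also: 0% = DMSO only and full inhibition = tetraoctylammonium bromide control; nearly all actives have a fitted effect of over 55% in size.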 Conditions: LYMP2-013 lymphoblastoid cells viability; series mostly up to 92.2 µM. In short, it runs like this: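 Human lymphoblastoid LYMP2-013 cells, 2500/well, treated 24 h at 37 C in complete medium; viability as intracellular ATP by CellTiter-Glo luminescence after 30 min. AC50 from Hill fits of qHTS concentration-response.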

A short description of assay [7]: Cell Viability - LYMP2-021 (AID 974).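 Also: compound exposure lasts 24 hours at 37 °C; % is scaled to controls: 0 for no effect and ±100 for the full control effect; nearly all actives have a fitted effect of over 55% in size.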 Conditions: LYMP2-021 lymphoblastoid cells viability; series mostly up to 92.2 µM. In short, it runs like this:
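Human lymphoblastoid LYMP2-021 cells, 2500/well in complete medium, treated 24 hours at 37 C. Intracellular ATP by CellTiter-Glo luminescence (30 min, RT); AC50 from Hill fits of concentration-response.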

Assay [8] is described as follows: Cell Viability - LYMP2-002 (AID 977).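 Also: compound exposure lasted 24 h at 37 °C; plate controls were DMSO only for no effect and 92 µM tetraoctylammonium bromide for full effect.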 Conditions: LYMP2-002 lymphoblastoid cell viability, qHTS; series mostly up to 92.2 µM. In short, it runs like this: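 Cytotoxicity is scored as concentration-dependent loss of cellular ATP in a human lymphoblastoid line after 24 hr compound treatment at 37 C. AC50 is obtained by modelling concentration-response data with the Hill equation.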
On the technique in general: qHTS replaces the single test concentration by a dilution series.

Assay [9] can be described thus: Cell Viability - LYMP2-008 (AID 980). Also: % is scaled to controls: 0 for no effect and ±100 for the full control effect; nearly all actives have a fitted effect of over 60% in size. Conditions: LYMP2-008 lymphoblastoid cell viability, qHTS; series mostly up to 92.2 µM. In a few lines:
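LYMP2-008 lymphoblastoid cells (2500/well) plated 5 h, then treated 24 h at 37 C in complete medium. Viability read as intracellular ATP by CellTiter-Glo luminescence after 30 min at room temperature; AC50 from Hill fits.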

Assay [10] is described as follows: Cell Viability - LYMP2-012 (AID 982).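 Also: cellular ATP by luciferase luminescence where a drop means cytotoxicity; cells exposed to compound for one day before reading; 0% = DMSO only and full loss = 92 µM tetraoctylammonium bromide; nearly all actives have a fitted effect of over 55% in size.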 Conditions: LYMP2-012 lymphoblastoid cell viability qHTS; series mostly up to 92.2 µM.
Assay [11] in a line: Cell Viability - LYMP2-014 (AID 983).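 Also: plate controls were DMSO only for no effect and 92 µM tetraoctylammonium bromide for full effect; nearly all actives have a fitted effect of over 50% in size.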 Conditions: LYMP2-014 lymphoblastoid cells, viability qHTS; series mostly up to 92.2 µM. In short, it runs like this:
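LYMP2-014 human lymphoblastoid cells, 2500/well, treated 24 h at 37 C in complete medium; viability by CellTiter-Glo ATP luminescence after 30 min at room temperature. AC50 from Hill fits of qHTS concentration-response; tetraoctylammonium bromide positive control.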

A short description of assay [12]: Cell Viability - LYMP2-016 (AID 984). Also: % is scaled to controls: 0 for no effect and ±100 for the full control effect; nearly all actives have a fitted effect of over 55% in size. Conditions: LYMP2-016 lymphoblastoid cell viability, qHTS; series mostly up to 92.2 µM. In short, it runs like this:
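Concentration-dependent ATP depletion measured in LYMP2-016 lymphoblastoid cells, 24 h, 37 C; luciferase-based luminescent detection; Hill-equation AC50.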

Assay [13] is described as follows: Cell Viability - LYMP2-020 (AID 986). Conditions: series mostly up to 92.2 µM. In a few lines:
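Human lymphoblastoid LYMP2-020 cells (2500/well) preincubated 5 h at 37 C, then treated 24 h at 37 C. Viability measured as intracellular ATP by CellTiter-Glo luminescence after 30 min at room temperature; AC50 from Hill fits.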

Assay [14] is described as follows: Cell Viability - LYMP2-024 (AID 988).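 Also: plate controls were DMSO only for no effect and 92 µM tetraoctylammonium bromide for full effect; nearly all actives have a fitted effect of over 60% in size.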 Conditions: LYMP2-024 lymphoblastoid cell viability; series mostly up to 92.2 µM. In short, it runs like this:
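Human lymphoblastoid LYMP2-024 cells (2500/well) rested 5 hr, then treated with compound for 24 hr at 37 C in complete medium. Viability was measured as intracellular ATP by CellTiter-Glo luminescence. AC50 values came from Hill-equation fits.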

Assay [15] can be described thus: Cell Viability - LYMP2-026 (AID 989). Also: % is scaled to controls: 0 for no effect and ±100 for the full control effect; nearly all actives have a fitted effect of over 50% in size. Conditions: LYMP2-026 lymphoblastoid cell viability, qHTS; series mostly up to 92.2 µM. In a few lines:
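Human lymphoblastoid LYMP2-026 cells, 2500/well, exposed to compound 24 h at 37 C in complete medium. Viability as intracellular ATP by CellTiter-Glo luminescence; AC50 from Hill fits of qHTS concentration-response.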

A short description of assay [16]: Cell Viability - LYMP1-002 - Assay at 40 hr (AID 994).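 Also: 0% = DMSO only and full inhibition = 92 µM tetraoctylammonium bromide; nearly all actives have a fitted effect of over 60% in size.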 Conditions: LYMP1-002 lymphoblastoid cell viability; series mostly up to 92.2 µM. In a few lines:
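LYMP1-002 human lymphoblastoid cells (2500/well, complete medium) were treated with compounds for 40 hr at 37 C. Intracellular ATP was measured by CellTiter-Glo luminescence, and AC50 values came from Hill-equation fits of concentration-response data; tetraoctylammonium bromide was the positive control.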

Assay [17] is described as follows: qHTS assay for small molecule antagonists of retinoid X receptor alpha signaling (AID 588546; active = well fitted inhibition curve with a large enough effect in the signal ratio, with a control signal flat, not every such curve was filed as active; the % refers to the signal ratio;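 also: cells stimulated with 9-cis-retinoic acid as agonist; % is scaled to controls: 0 for no effect and ±100 for the full control effect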). Conditions: HEK293T RXRa-UAS-bla, beta-lactamase ratio, antagonist mode; measured here: W530 green channel, cytotoxicity proxy. In short, it runs like this:
(§1)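 Beta-lactamase reporter inhibition, read as CCF4 fluorescence ratio (ex 405, em 460/530 nm) after 2 h at RT. HEK293T UAS-bla cells, 2500/well, were stimulated with 9-cis-RA at 500 or 100 nM final alongside test compound for 18 h at 37 C.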

Assay [18] addresses Retinoic acid receptor RXR-alpha (Homo sapiens) (UniProt P19793). Described as above. Conditions: HEK293T RXRa-UAS-bla, beta-lactamase ratio, antagonist mode. In short, it runs like this: as §1
Assay [19] is described as follows: Cell Viability - LYMP2-003 (AID 965).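 Also: cells exposed to compounds for 24 h before reading; 0% = DMSO only and full effect = 92 µM tetraoctylammonium bromide; nearly all actives have a fitted effect of over 50% in size.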 Conditions: LYMP2-003 lymphoblastoid cell viability; series mostly up to 92.2 µM. In a few lines: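 qHTS, human lymphoblastoid line, 2500 cells/well, complete medium. 24 h drug, 37 C. ATP-based luminescent readout; Hill-fit AC50.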
Assay [20] in a line: qHTS assay for environmental chemicals that activate the Aryl hydrocarbon Receptor (AhR) signaling pathway (AID 651777). Also: % of control where 0% means no effect; nearly all actives have a fitted effect of over 15% in size. Conditions: 1A2-DRE human hepatoma cells, luciferase, 24 h; activation: stronger effect = higher value. In a few lines: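 Measured luciferase activity, read 30 min after One-Glo addition at room temperature, from human hepatoma cells bearing a dioxin response element–CYP1A2 promoter reporter and exposed to compound for 24 hr at 37 C.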

Inconclusive results are not listed. Calls of active or inactive are those of the source. Unless noted, calls follow the shape of the dose curve; as a rule, active = well fitted curve in the direction sought with a large enough effect; inconclusive = small, poorly fitted or top-dose-only effect, or another doubt; inactive = no such curve, though single readings can be large; an effect the other way counts as inactive or inconclusive.

Sequence of Retinoic acid receptor RXR-alpha (Homo sapiens) (P19793 whole entry, looked up): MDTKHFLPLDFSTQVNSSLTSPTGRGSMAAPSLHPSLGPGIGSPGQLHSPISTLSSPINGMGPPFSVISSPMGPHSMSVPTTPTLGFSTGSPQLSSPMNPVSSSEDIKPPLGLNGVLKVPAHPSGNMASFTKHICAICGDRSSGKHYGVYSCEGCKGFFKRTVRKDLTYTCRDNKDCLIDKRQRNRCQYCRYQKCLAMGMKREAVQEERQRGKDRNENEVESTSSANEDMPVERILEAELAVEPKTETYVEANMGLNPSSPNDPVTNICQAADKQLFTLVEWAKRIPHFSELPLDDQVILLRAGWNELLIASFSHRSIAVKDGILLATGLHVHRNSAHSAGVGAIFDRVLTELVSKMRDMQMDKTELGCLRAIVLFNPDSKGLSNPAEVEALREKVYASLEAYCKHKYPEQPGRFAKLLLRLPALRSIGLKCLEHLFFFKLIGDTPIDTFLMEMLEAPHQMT

With `Nc1cnn([C@@H]2O[C@H](CO)[C@@H](O)[C@H]2O)c(=O)n1`, the Potency in assay [1] is > 92 µM (inactive). Further, the Potency result in assay [2], in assay [3], in assay [4], in assay [5], in [6] and in [7] was “inactive” in each case. The Potency result in assay [8], in [9], in assay [10], in assay [11], in assay [12] and in [13] was “inactive” throughout. Further, the Potency result in assay [14], in [15] and in assay [16] was “inactive” throughout. The max response in assay [17] is 8.26%; in [18] it was -17.1% (inactive).

For the molecule `Cc1cc2nc(N)sc2cc1C`, the Potency result in [3], in assay [4], in assay [19], in assay [5], in assay [6] and in assay [7] was “inactive” throughout. Besides, the Potency entry in assay [8], in assay [9], in assay [10], in assay [11], in [12] and in assay [13] was “inactive” throughout. Further, the Potency entry in assay [14], in [15] and in [16] was “inactive” throughout. The figures for the max response in [17] and in assay [18] were 0.388% and 9.41% (inactive), respectively.

Consider `Brc1ccc(-c2ccccc2)cc1`, for which, in [1], the Potency was > 92 µM (inactive). The Potency result in assay [2], in assay [3], in assay [4], in assay [5], in [6] and in assay [7] was “inactive” each time. Besides, the Potency result in assay [8], in assay [9], in assay [10], in [11], in assay [12] and in assay [13] was “inactive” throughout. Further, the Potency result in assay [14], in [15] and in assay [16] was “inactive” throughout. The activation in [20] was 11.7% (inactive).

The values above are taken from PubChem BioAssay (NCATS).
